# Values joined by “and” are separate entries in the source; they are usually repeats but may differ in a detail not shown here. Equal values may be shown once. Values without a mark were called inactive. Records with an inconclusive call do not appear. A call without a number means that no potency is given here. Active and inactive are the calls of the source. Unless noted, the call rests on the fitted dose curve; in most records, active means well fitted curve in the direction sought with a large enough effect; inconclusive means small, poorly fitted or top-dose-only effect, or another doubt; inactive means no such curve, though single readings can be large; an effect the other way counts as inactive or inconclusive.
# Legend:
# NIH3T3 = assay: qHTS assay to identify novel small-molecules to repurpose for Merkel cell carcinoma treatment (AID 1296009); conditions: MCC and control cell lines, CellTiter-Glo viability, 72 h; at 44.8 µM (top of the series) unless noted; further: nearly all actives have a fitted effect of over 60% in size
# In short: (§1)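 CellTiter-Glo luminescence after 72 hr compound exposure at 37 degree celsius gave cell viability. Libraries NPC and MIPE were run as 8- and 11-point dose responses; RLUs normalized to DMSO (negative) and no-cell (cytotoxicity) controls.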
# UISO = assay: as above; conditions: MCC and control cell lines, CellTiter-Glo viability, 72 h; series mostly up to 46 µM
# In short: as §1
# WaGa = assay: as above; conditions: MCC and control cell lines, CellTiter-Glo viability, 72 h; series mostly up to 46 µM
# In short: as §1
# C33A = assay: Primary qHTS to identify gynecologic anti-cancer compounds using libraries of approved drugs and bioactive compounds (AID 1345084); conditions: Gynecologic cancer cell panel viability, ATPlite luminescence, 48 h; series mostly up to 57.5 µM; further: nearly all actives have a fitted effect of over 55% in size
# In short: (§2)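 In this quantitative HTS, cell killing is estimated from loss of ATP-dependent luciferase light. Cells see five compound concentrations over a 48 h exposure.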
# CAOV3 = assay: as above; conditions: Gynecologic cancer cell panel viability, ATPlite luminescence, 48 h; series mostly up to 57.5 µM
# In short: as §2
# CASKI = assay: as above; conditions: Gynecologic cancer cell panel viability, ATPlite luminescence, 48 h; series mostly up to 57.5 µM
# In short: as §2
# Es-2 = assay: as above; conditions: Gynecologic cancer cell panel viability, ATPlite luminescence, 48 h; series mostly up to 57.5 µM
# In short: as §2
# HeLa = assay: as above; conditions: Gynecologic cancer cell panel viability, ATPlite luminescence, 48 h; series mostly up to 57.5 µM
# In short: as §2
# Hek293T = assay: as above; conditions: Gynecologic cancer cell panel viability, ATPlite luminescence, 48 h, control line for the selectivity index; series mostly up to 57.5 µM
# In short: as §2
# JEG-3 = assay: as above; conditions: Gynecologic cancer cell panel viability, ATPlite luminescence, 48 h; series mostly up to 57.5 µM
# In short: as §2
# OV90 = assay: as above; conditions: Gynecologic cancer cell panel viability, ATPlite luminescence, 48 h; series mostly up to 57.5 µM
# In short: as §2
# PA-1 = assay: as above; conditions: Gynecologic cancer cell panel viability, ATPlite luminescence, 48 h; series mostly up to 57.5 µM
# In short: as §2
# SKOV3 = assay: as above; conditions: Gynecologic cancer cell panel viability, ATPlite luminescence, 48 h; series mostly up to 57.5 µM
# In short: as §2
# Tov-21-G = assay: as above; conditions: Gynecologic cancer cell panel viability, ATPlite luminescence, 48 h; series mostly up to 57.5 µM
# In short: as §2
# Tov112D = assay: as above; conditions: Gynecologic cancer cell panel viability, ATPlite luminescence, 48 h; series mostly up to 57.5 µM
# In short: as §2
# [1] = Drug repurposing screens with cells derived from glioblastoma tumor samples (AID 1345199); conditions: GBM patient neurospheres viability, ATP luminescence, 48 h; further: nearly all actives have a fitted effect of over 40% in size; further: potency means the concentration at half of the fitted maximal effect
# In short: (§3)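 Primary testing used CD133+ neurospheres from four GBM patients, seven concentrations, 48 h exposure and ATP-based viability; confirmation added three slower-growing patient lines.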
# astro = assay: as above; conditions: viability, ATP luminescence, 48 h; series mostly up to 45.9 µM
# In short: as §3
# [2] = biological target: Nuclear receptor subfamily 1 group I member 2 (Rattus norvegicus) (UniProt Q9R1A7); assay: qHTS assay for small molecule activators of the rat pregnane X receptor (rPXR) signaling pathway (AID 651751; call rule not given here); conditions: rPXR reporter cells, luciferase (One-Glo), 24 h
# Nuclear receptor subfamily 1 group I member 2 (Rattus norvegicus), sequence (Q9R1A7 whole entry, looked up): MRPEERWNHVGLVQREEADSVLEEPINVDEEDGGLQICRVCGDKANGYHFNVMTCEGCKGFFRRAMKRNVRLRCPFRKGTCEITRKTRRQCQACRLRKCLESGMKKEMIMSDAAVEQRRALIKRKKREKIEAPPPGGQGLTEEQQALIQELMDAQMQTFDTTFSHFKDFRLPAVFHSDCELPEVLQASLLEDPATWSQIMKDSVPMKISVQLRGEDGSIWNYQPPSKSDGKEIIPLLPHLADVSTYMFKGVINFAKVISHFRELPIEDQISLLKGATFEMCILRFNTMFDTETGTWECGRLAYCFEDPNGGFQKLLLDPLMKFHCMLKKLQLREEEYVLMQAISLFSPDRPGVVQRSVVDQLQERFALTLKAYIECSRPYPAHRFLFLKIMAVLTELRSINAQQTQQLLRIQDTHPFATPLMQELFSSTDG
# [3] = qHTS assay for small molecule activators of the human pregnane X receptor (PXR) signaling pathway (AID 720659; call rule not given here)
# [4] = at 45.9 µM (top of the series), tumour line B
# [5] = at 45.9 µM (top of the series), tumour line D
# [6] = at 46 µM (top of the series), tumour line A
# [7] = at 46.1 µM (top of the series), tumour line C
# [8] = at 20 µM (top of the series), tumour line C
# [9] = at 21.2 µM (top of the series), tumour line B
# [10] = at 21.2 µM (top of the series), tumour line D
# [11] = at 21.3 µM (top of the series), tumour line A
structure (smiles),measurement,setting,value
Cc1c(C(=O)NCCO)[n+](=O)c2ccccc2n1[O-],outcome,NIH3T3,inactive
same,outcome,UISO,inactive
same,outcome,WaGa,inactive
same,outcome,C33A,inactive
same,outcome,CAOV3,inactive
same,outcome,CASKI,inactive
same,outcome,Es-2,inactive
same,outcome,HeLa,inactive
same,outcome,Hek293T,inactive
same,outcome,JEG-3,inactive
same,Potency,OV90,inactive
same,outcome,PA-1,inactive
same,outcome,SKOV3,inactive
same,outcome,Tov-21-G,inactive
same,outcome,Tov112D,inactive
same,"activity, negative = cell killing",[1]; [4],-6.85%
same,"activity, negative = cell killing",[1]; [5],-27.6%
same,"activity, negative = cell killing",[1]; [6],-29.3%
same,"activity, negative = cell killing",[1]; [7],-6.62%
same,outcome,astro,inactive
same,max response,[2],1.89%
same,outcome,[3],inactive
CCCCC1(COC(=O)CCC(=O)O)C(=O)N(c2ccccc2)N(c2ccccc2)C1=O,outcome,NIH3T3,inactive
same,outcome,UISO,inactive
same,outcome,WaGa,inactive
same,outcome,C33A,inactive
same,outcome,CAOV3,inactive
same,outcome,CASKI,inactive
same,outcome,Es-2,inactive
same,outcome,HeLa,inactive
same,outcome,Hek293T,inactive
same,outcome,JEG-3,inactive
same,Potency,OV90,inactive
same,outcome,PA-1,inactive
same,outcome,SKOV3,inactive
same,outcome,Tov-21-G,inactive
same,outcome,Tov112D,inactive
same,"activity, negative = cell killing",[1]; [8],-5.58%
same,"activity, negative = cell killing",[1]; [9],-15.2%
same,"activity, negative = cell killing",[1]; [10],-10.8%
same,"activity, negative = cell killing",[1]; [11],-29.7%
same,outcome,astro,inactive
C=CCN1C[C@H](C(=O)N(CCCN(C)C)C(=O)NCC)C[C@@H]2c3cccc4[nH]cc(c34)C[C@H]21,outcome,NIH3T3,inactive
same,outcome,UISO,inactive
same,outcome,WaGa,inactive
same,outcome,C33A,inactive
same,outcome,CAOV3,inactive
same,outcome,CASKI,inactive
same,outcome,Es-2,inactive
same,outcome,HeLa,inactive
same,outcome,Hek293T,inactive
same,outcome,JEG-3,inactive
same,Potency,OV90,inactive
same,outcome,PA-1,inactive
same,outcome,SKOV3,inactive
same,outcome,Tov-21-G,inactive
same,outcome,Tov112D,inactive
same,"activity, negative = cell killing",[1]; [4],-13.1%
CCCNC(C)C(=O)Nc1c(C)csc1C(=O)OC (configuration not stated),outcome,NIH3T3,inactive
same,outcome,UISO,inactive
same,outcome,WaGa,inactive
same,outcome,C33A,inactive
same,outcome,CAOV3,inactive
same,outcome,CASKI,inactive
same,outcome,Es-2,inactive
same,outcome,HeLa,inactive
same,outcome,Hek293T,inactive
same,outcome,JEG-3,inactive
same,Potency,OV90,inactive
same,outcome,PA-1,inactive
same,outcome,SKOV3,inactive
same,outcome,Tov-21-G,inactive
same,outcome,Tov112D,inactive
same,"activity, negative = cell killing",[1]; [8],8.39%
same,"activity, negative = cell killing",[1]; [9],-2.83%
same,"activity, negative = cell killing",[1]; [10],-13.6%
same,"activity, negative = cell killing",[1]; [11],-41.7%
same,outcome,astro,inactive
Cc1c(I)c(=O)n(-c2ccccc2)n1C,outcome,NIH3T3,inactive
same,outcome,UISO,inactive
same,outcome,WaGa,inactive
same,outcome,C33A,inactive
same,outcome,CAOV3,inactive
same,outcome,CASKI,inactive
same,outcome,Es-2,inactive
same,outcome,HeLa,inactive
same,outcome,Hek293T,inactive
same,outcome,JEG-3,inactive
same,Potency,OV90,inactive
same,outcome,PA-1,inactive
same,outcome,SKOV3,inactive
same,outcome,Tov-21-G,inactive
same,outcome,Tov112D,inactive
same,"activity, negative = cell killing",[1]; [4],-4.2%
same,"activity, negative = cell killing",[1]; [5],-14%
same,"activity, negative = cell killing",[1]; [6],-24.2%
same,"activity, negative = cell killing",[1]; [7],3.68%
same,outcome,astro,inactive
CC(CN(C)C)C(C)(O)Cc1ccc(Cl)cc1 (configuration not stated),outcome,NIH3T3,inactive
same,outcome,UISO,inactive
same,outcome,WaGa,inactive
same,outcome,C33A,inactive
same,outcome,CAOV3,inactive
same,outcome,CASKI,inactive
same,outcome,Es-2,inactive
same,outcome,HeLa,inactive
same,outcome,Hek293T,inactive
same,outcome,JEG-3,inactive
same,Potency,OV90,inactive
same,outcome,PA-1,inactive
same,outcome,SKOV3,inactive
same,outcome,Tov-21-G,inactive
same,outcome,Tov112D,inactive
same,"activity, negative = cell killing",[1]; [4],-15.1%
same,"activity, negative = cell killing",[1]; [7],-8.21%
same,Potency,[1]; tumour line A,20 µM (active)
CCN(CC)C(=O)c1cccc(C)c1,outcome,NIH3T3,inactive
same,outcome,UISO,inactive
same,outcome,WaGa,inactive
same,outcome,C33A,inactive
same,outcome,CAOV3,inactive
same,outcome,CASKI,inactive
same,outcome,Es-2,inactive
same,outcome,HeLa,inactive
same,outcome,Hek293T,inactive
same,outcome,JEG-3,inactive
same,Potency,OV90,inactive
same,outcome,PA-1,inactive
same,outcome,SKOV3,inactive
same,outcome,Tov-21-G,inactive
same,outcome,Tov112D,inactive
same,"activity, negative = cell killing",[1]; [4],-13.5%
same,"activity, negative = cell killing",[1]; [5],-4.13%
same,"activity, negative = cell killing",[1]; [6],-18.8%
same,"activity, negative = cell killing",[1]; [7],-13.4%
same,outcome,astro,inactive
same,max response,[2],1.44% and 0.626%
same,outcome,[3],inactive
Cc1c(C)c2c(c(C)c1OC(=O)c1cccnc1)CC[C@@](C)(CCC[C@H](C)CCC[C@H](C)CCCC(C)C)O2,outcome,NIH3T3,inactive
same,outcome,UISO,inactive
same,outcome,WaGa,inactive
same,outcome,C33A,inactive
same,outcome,CAOV3,inactive
same,outcome,CASKI,inactive
same,outcome,Es-2,inactive
same,outcome,HeLa,inactive
same,outcome,Hek293T,inactive
same,outcome,JEG-3,inactive
same,Potency,OV90,inactive
same,outcome,PA-1,inactive
same,outcome,SKOV3,inactive
same,outcome,Tov-21-G,inactive
same,outcome,Tov112D,inactive
same,"activity, negative = cell killing",[1]; [4],-11.4%
same,"activity, negative = cell killing",[1]; [5],-0.0875%
same,"activity, negative = cell killing",[1]; [6],-9.82%
same,"activity, negative = cell killing",[1]; [7],-12.2%
same,outcome,astro,inactive
O=C(O)c1cc(=O)c2ccccc2o1,outcome,NIH3T3,inactive
same,outcome,UISO,inactive
same,outcome,WaGa,inactive
same,outcome,C33A,inactive
same,outcome,CAOV3,inactive
same,outcome,CASKI,inactive
same,outcome,Es-2,inactive
same,outcome,HeLa,inactive
same,outcome,Hek293T,inactive
same,outcome,JEG-3,inactive
same,Potency,OV90,inactive
same,outcome,PA-1,inactive
same,outcome,SKOV3,inactive
same,outcome,Tov-21-G,inactive
same,outcome,Tov112D,inactive
same,"activity, negative = cell killing",[1]; [4],-4.66%
same,"activity, negative = cell killing",[1]; [5],-22.4%
same,"activity, negative = cell killing",[1]; [6],-22.8%
same,"activity, negative = cell killing",[1]; [7],-14.3%
COc1ccccc1Oc1c(NS(=O)(=O)c2ccc(C(C)(C)C)cc2)nc(-c2ncccn2)nc1OCCO,outcome,NIH3T3,inactive
same,outcome,UISO,inactive
same,outcome,WaGa,inactive
same,outcome,C33A,inactive
same,outcome,CAOV3,inactive
same,outcome,CASKI,inactive
same,outcome,Es-2,inactive
same,outcome,HeLa,inactive
same,outcome,Hek293T,inactive
same,outcome,JEG-3,inactive
same,Potency,OV90,inactive
same,outcome,PA-1,inactive
same,outcome,SKOV3,inactive
same,outcome,Tov-21-G,inactive
same,outcome,Tov112D,inactive
same,"activity, negative = cell killing",[1]; [4],-11.9%
same,"activity, negative = cell killing",[1]; [5],-7.18%
same,"activity, negative = cell killing",[1]; [6],-57.2%
same,"activity, negative = cell killing",[1]; [7],-29.9%
same,outcome,astro,inactive
O=C(O)c1ccc[n+]([O-])c1,outcome,NIH3T3,inactive
same,outcome,UISO,inactive
same,outcome,WaGa,inactive
same,outcome,C33A,inactive
same,outcome,CAOV3,inactive
same,outcome,CASKI,inactive
same,outcome,Es-2,inactive
same,outcome,HeLa,inactive
same,outcome,Hek293T,inactive
same,outcome,JEG-3,inactive
same,Potency,OV90,inactive
same,outcome,PA-1,inactive
same,outcome,SKOV3,inactive
same,outcome,Tov-21-G,inactive
same,outcome,Tov112D,inactive
same,"activity, negative = cell killing",[1]; [4],-13.5%
same,"activity, negative = cell killing",[1]; [5],12.2%
same,"activity, negative = cell killing",[1]; [6],-25.2%
same,"activity, negative = cell killing",[1]; [7],-21.7%
same,outcome,astro,inactive

# From PubChem BioAssay (NCATS)
